EPAC1 antag = blocks human EPAC1 exchange factor. Potency, µM (doses to about 115 µM), for the others: at the top dose activity change, negative = inhibition, hits mostly inhibitors. EPAC1 GEF assay, Rap1b-BODIPY-GDP exchange fluorescence. hit rate 0.14% among 360,000. O95398;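 also: plate controls were vehicle for no effect and positive control for full effect; nearly all actives have a fitted effect of over 50% in size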
USP2a inh = USP2a (human) protease inhibition; O75604; Potency, µM (series often up to 38.3 µM), inactives show at the highest dose activity change, negative = inhibition, usual class: inhibitors; AID 463254; hit rate 0.01% among 330,000; USP2 core, Ub-CHOP2 coupled fluorogenic reporter, 485/531;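 also: plate controls were DMSO wells for no effect and full inhibition by NEM control for full effect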
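Cell-free coupled assay: 10nM USP2 core preincubated 30min RT with compound in Tris-HCl pH 8.0/CaCl2/CHAPS buffer, then 25nM Ub-CHOP2 and 25nM reporter substrate; fluorescence (Ex 485/Em 531) read after 60min RT, normalized to NEM inhibition, concentration-response curves fitted.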
EPAC2 antagonist = antagonists of human EPAC2. hit rate 0.18% among 360,000. EPAC2 GEF exchange of Rap1B-BODIPY-GDP, fluorescence. Q8WZA2. Potency, µM (top dose mostly 114 µM), without a hit: top-dose activity, negative = inhibition, usual class: inhibitors; also: % is scaled to controls: 0 for no effect and ±100 for the full control effect; nearly all actives have a fitted effect of over 45% in size
USP1-UAF1 inh = USP1/UAF1 (human) deubiquitinase inhibition | recombinant USP1/UAF1, Ub-Rhodamine cleavage fluorescence | AID 743255 | O94782 | hit rate 0.23% among 390,000 | Potency, µM (doses to about 57.1 µM), for the others: top-dose activity change, negative = inhibition, actives largely listed as inhibitors; also: % is scaled to controls: 0 for no effect and ±100 for the full control effect; nearly all actives have a fitted effect of over 60% in size
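In this screen, compounds sit with the deubiquitinase complex (1nM) for 15 min at room temperature before Ub-Rho is added at 150nM final. Fluorescence rise is then followed for 6 reads every 60 seconds.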
EPAC1 agonist = activates human EPAC1 exchange factor. AID 720707. Potency, µM (top dose mostly 154 µM), without a hit: top-dose activation, most hits filed as activators. EPAC1 agonist qHTS, biochemical assay; response scale: 100% = response to 6.5 mM cAMP. O95398. hit rate 0.073% among 360,000; also: nearly all actives have a fitted effect of over 60% in size
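Fluorescent GDP-exchange assay: 100 nM EPAC1 with 250 nM Rap1B preloaded with BODIPY-GDP and 50 uM GDP; compounds tested as concentration series, 5 min at room temperature, then read every 5 min for 30 min (ex 480/em 540 nm); normalized to 6.5 mM cAMP.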
EPAC2 agonist = activates human EPAC2 exchange factor | Q8WZA2 | AID 720711 | hit rate 0.079% among 360,000 | EPAC2 activation, biochemical qHTS; response scale: 100% = 6.5 mM cAMP response | Potency, µM (doses to about 154 µM), for the others: at the highest dose activation, usual class: activators; also: nearly all actives have a fitted effect of over 50% in size
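Readout is BODIPY fluorescence (480 nm excitation, 540 nm emission), which falls as labeled GDP is exchanged off Rap1B. EPAC2 at 100 nM acted on 250 nM RAP1B-BODIPY-GDP with 50 uM GDP present.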
Active calls of the source: *; ? = inconclusive; . = no result given; [ ] = remark or other dose. An excerpt weighted towards active compounds, which were near 0.44% of everything screened. Calls follow the shape of the dose curve; as a rule, active = well fitted curve in the direction sought with a large enough effect; inconclusive = small, poorly fitted or top-dose-only effect, or another doubt; inactive = no such curve, though single readings can be large; an effect the other way counts as inactive or inconclusive. Potency is read from the fitted curve at half-maximal effect.

SMILES	EPAC1 antag	USP2a inh	EPAC2 antagonist	USP1-UAF1 inh	EPAC1 agonist	EPAC2 agonist
FC(F)(F)c1ccccc1Cc1c(-c2ccccc2)nc2ccc(Cl)cn12	-9%	.	-29%	.	8%	-2%
CC1=C(C(=O)N2CCN(c3ccc(Cl)cc3)CC2)C2(CCC(C)CC2)OC1=O (stereo not given)	.	.	.	-25%	.	.
Cc1ccc(S(=O)(=O)N2C(c3ccc(Cl)c(Cl)c3)CC=C(C(=O)O)C2c2ccc(Cl)cc2)cc1 (stereo not given)	-10%	.	63µM*	.	13%	-7%
O=C(Cc1ccc(Cl)cc1)Nc1cccc(C(=O)Nc2ccccc2C(=O)O)c1	100µM*	-3%	-1%	-9%	-11%	3%
Nc1ccc(S(=O)(=O)Nc2nccs2)cc1N=Nc1ccccc1[N+](=O)[O-]	?	.	10µM*	-16%	12%	-1%
O=C(Nc1ccc2nc(-c3ccco3)c(-c3ccco3)nc2c1)N1CCCCCC1	40µM*	-6%	3%	32µM*	-1%	1%
O=C1N=c2ccccc2=C1c1sc(Nc2cccc(O)c2)nc1O	4%	-1%	-18%	-13%	1%	-7%
COc1ccc(C2C(=O)N(C3CCC(C)CC3)CC(=O)N2C2CCCC2)cc1OC (stereo not given)	.	.	.	-9%	.	.
COc1ccc(/C=C2/SC(=S)N(Cc3ccccc3)C2=O)cc1O	-21%	-9%	-1%	-10%	21%	11%
COc1cccc(N2CCN(C(=O)c3ccc4c(=O)n(CCc5ccccc5)c(=O)[nH]c4c3)CC2)c1	.	.	.	-28%	.	.
COC(=O)CCC(=O)OC1(C)C(=O)C2=CN(Cc3ccccc3)C(c3ccc(OC)cc3)=CC2=C(Br)C1=O (stereo not given)	8%	.	0%	?	1%	-5%
CCOc1cccc(CNn2cnnc2)c1OCc1ccccc1Cl	7%	5%	-1%	-2%	5%	0%
O=c1c2ccccc2nc(/C=C/c2cccnc2)n1CCc1ccccc1	79µM*	2%	5%	-5%	-5%	6%
COc1ccc(OC)c(/C=C2\SC(=S)N(NS(=O)(=O)c3ccccc3)C2=O)c1	?	4%	?	-23%	-6%	14%
CCN1CCN(c2cc(N3CCN(C(=O)c4ccco4)CC3)c3c4c(onc24)-c2ccccc2C3=O)CC1	?	0%	0%	?	12%	-4%
NC(=O)c1ccc(N=Nc2c(O)c3ccccc3[nH]c2=O)cc1	.	1%	.	.	.	.
COC1=CC(=O)c2nc(Cl)ccc2C1=O	?	.	?	.	-23%	28%
CCOC(=O)CC(=O)CSc1nc(-c2cccnc2)ccc1C#N	7%	1%	6%	32µM*	16%	24%
N#Cc1c(Nc2ccc(F)cc2)sc(C(=O)c2ccccc2)c1N	-21%	4%	-12%	-27%	-3%	2%
O=C1C(SCCO)=C(SCCO)C(=O)c2ccccc21	?	1%	4%	6.3µM*	-3%	6%
CCN(Cc1ccccc1)C(=O)Cn1c(=O)cc(C)c2c(C)nn(-c3cccc(F)c3)c21	.	.	.	-15%	.	.
Oc1ccc(NCc2cccs2)cc1	56µM*	3%	5%	-17%	12%	7%
COC1=C(Br)C(=O)c2ncccc2C1=O	?	.	8.9µM*	0.89µM*	3%	9%
CC1(C)CC(=O)C2=C(C1)Nc1ccccc1S2	4%	9%	6%	?	4%	2%
O=C(Nc1ccc(F)cc1)C1CCN(c2nc3ccccc3nc2C(F)(F)F)CC1	.	.	.	-25%	.	.
SMILES	EPAC1 antag	USP2a inh	EPAC2 antagonist	USP1-UAF1 inh	EPAC1 agonist	EPAC2 agonist
Cc1ccc([C@@H]2C3COCC=C3C(C#N)=C(N)C2(C#N)C#N)o1 (stereo not given in full)	8%	5%	5%	32µM*	29%	26%
CC(=O)NC(c1ccc(C)cc1)c1cc(Cl)c2cccnc2c1O (stereo not given)	-9%	0%	40µM*	-19%	-2%	8%
C#Cc1ccc([C@@H]2C=C(C(=O)Nc3ccccc3)O[C@H](OCC)[C@H]2CCCO)cc1	-23%	-1%	?	-19%	-1%	4%
O=C1c2cccc3c(N4CCCCC4)ccc(c23)C(=O)N1c1ccccn1	2%	23%	-18%[57.1 µM]	-22%	0%	-10%
CC(NC1=CC(=O)c2cccnc2C1=O)C(O)c1ccccc1 (stereo not given)	?	.	?	5.6µM*	10%	20%
Nc1c(C(=O)NC2CC2)sc2nc3c(c(-c4ccco4)c12)CC/C3=C/c1ccco1	?	22µM*	27%	28µM*	-5%	11%
N#C/C(=C(/O)CSc1ccccn1)c1nc2ccccc2s1	0%	2%	-18%	-26%	10%	5%
O=C(N/N=C/c1cc(Cl)cc(Cl)c1O)c1ccncc1	14%	?	23%	32µM*	0%	?
Cc1ccc(C(C[N+](=O)[O-])c2c(-c3ccccc3O)[nH][nH]c2=O)cc1 (stereo not given)	-17%	1%	11µM*	?	-17%	-3%
COc1cc(S(=O)(=O)Nc2ccccc2C)ccc1Cl	10%	1%	28µM*	-20%	-1%	6%
CCN(CC)c1ccc(/C=C(\C#N)C(=O)NCc2ccccc2)cc1	-2%	6%	28%	-23%	100µM*	8%
CN(Cc1ccco1)c1ncnc2ccc(-c3ccc4c(c3)OCCO4)cc12	.	2%	.	.	.	.
